ChEMBL document CHEMBL4513216, “Probing the Open Global Health Chemical Diversity Library for Multistage-Active Starting Points for Next-Generation Antimalarials” (ACS Infect Dis, 2020)
The whole screen tested about 69,000 compounds, of which about 8,600 (12%) showed an effect of 50% or more. This is one part of a sample in which strong results are shown more often than they occur.

These molecules were tested on Plasmodium berghei (assay: Screen against P. berghei liver stage (PbLuc), transformed with Luciferase, at 10uM). Conditions: tested at 10 uM.
Type: functional, HepG2
`Cc1ccc(C(=O)NC2CCCN(S(C)(=O)=O)C2)c(=O)[nH]1` (stereo not given) was tested, and the INHIBITION was 19.7%. Molecule `O=c1oc2ccccc2n1CCCN1CCCC1c1ccc(O)cc1` (stereo not given) has an INHIBITION of 6.61%. In the case of `O=C(c1cc(F)ccc1Br)N1CCN(C(=O)C2CC2)CC1`, the INHIBITION is reported as 12.9%. `CCOCCCC(=O)Nc1cccnc1-n1ccnc1C` showed an INHIBITION of 7.92%. `CCS(=O)(=O)c1ncc(CN2CCCC2)n1CCc1ccccc1` gave an INHIBITION of 13%. In the case of `O=C(OC1CCC1)c1ncccc1OCC(F)(F)F`, the INHIBITION is reported as 8.08%. `Cc1cc(CNC2CCc3nc(C(C)C)nn3C2)on1` (stereo not given) was tested, and the INHIBITION was 11.3%. With `N#Cc1c(F)cccc1Nc1cnn(CC(O)CN2CCOCC2)c1` (stereo not given) the INHIBITION was 44.9%. With `CC(C)Cc1noc(CN2CCN(C(=O)c3ccccc3F)CC2)n1` the INHIBITION was -19.4%. `Cc1ccc(NCc2cccc3cn[nH]c23)cc1OC1CCOC1` (stereo not given) gave an INHIBITION of -16.8%. With `CC(C)NC(=O)N1CC[C@@H](N(C)C)[C@@H]1Cc1ccccc1` the INHIBITION was 0.804%. Molecule `COCCNc1nc(-c2ccc(S(=O)(=O)N3CCCCCC3)cc2)cs1` has an INHIBITION of 62.8%. For `COc1cc(N2CC[C@@H]3O[C@@H](c4ccnc(C)n4)C[C@H]3C2)ncn1`, the INHIBITION was 45.8%. For `Cc1cc(C)n(CC2CN(CC(=O)N3CCNC3=O)CCO2)n1` (stereo not given), the INHIBITION was -3.7%. Work on `O=C(CN1CCC(c2nnc(C(F)(F)F)o2)CC1)NCc1ccccc1` yielded an INHIBITION of -3.48%. For `CO[C@@H]1CC[C@H]2[C@H]1OCCN2Cc1ccc(F)cc1`, the INHIBITION was 25.3%. `O=C1CC2(CCN(Cc3ccc(Cl)s3)C2)C(=O)N1` (stereo not given) gave an INHIBITION of 61.6%. In the case of `O=C(CC(F)(F)F)N1C[C@@H]2CC[C@H]1CN(Cc1ccccc1)C2`, the INHIBITION is reported as -8.47%. Molecule `Cc1nn(C)cc1C1=NS(=O)(=O)N(C)C(C(=O)Nc2ccc(Cl)cc2)=C1` has an INHIBITION of 77.7%. Molecule `O=C(NCc1nnc2n1CCC2)c1cn(-c2ccccc2Br)nn1` has an INHIBITION of 50.4%. Molecule `CCCC(=O)N1CCC(C(=O)NCCNc2ncccn2)CC1` has an INHIBITION of 21.6%. Work on `O=C(CC1CC1)N1CCC(O)(CN2CCN(c3ccccc3)CC2)C1` (stereo not given) yielded an INHIBITION of 17.4%. `O=C(c1cnc2n1CCCC2)N1CCCC1` was tested, and the INHIBITION was 66.1%. `CN(Cc1nc(-c2ccco2)no1)C1CCCN(c2cccnn2)C1` (stereo not given) showed an INHIBITION of 20.1%. `CC(C)c1csc(C2CCCN(C(=O)Cn3ccccc3=O)C2)n1` (stereo not given) showed an INHIBITION of 9.25%. `Cc1cc(N2CCCC(N(C)C)C2)n2nccc2n1` (stereo not given) showed an INHIBITION of 55.4%. In the case of `CC(C)CCCC1CN(C(=O)c2cnc[nH]2)CCO1` (stereo not given), the INHIBITION is reported as -10.5%. Molecule `CC(=O)N[C@@H]1C[C@H](c2ccc(OCCO)cc2)OC2(CCOCC2)C1` has an INHIBITION of 18.3%. Work on `COCCO[C@H]1CCN(C(=O)c2ccco2)[C@H]1Cc1cnn(C)c1` yielded an INHIBITION of -22.5%. In the case of `Cc1noc(C)c1C(=O)N1Cc2ncn(C)c2C(COCC2CC2)C1` (stereo not given), the INHIBITION is reported as 58.4%. For `c1cn(CCNc2nc(NC3CC3)nc3c2CCNCC3)nn1`, the INHIBITION was 53.6%. Work on `Cc1ccoc1C(=O)NC1CCN(Cc2ccccc2C#N)CC1` yielded an INHIBITION of -9.37%. For `O=C(C1=CCCC1)N1CCC2(CC1)CC(Oc1cccnc1)CO2` (stereo not given), the INHIBITION was 41.3%. `CS(=O)(=O)N1CCc2c(cccc2NC(=O)CC(F)(F)F)C1` showed an INHIBITION of 0.79%. For `N#CCCn1cnc2c(F)cc(Br)cc2c1=O`, the INHIBITION was 53.9%. Molecule `CC(C(=O)NCCN1CCCCC1)n1cncn1` (stereo not given) has an INHIBITION of -5.07%. In the case of `Cn1ncc2c1NC(=O)CC2c1ccc(F)cc1` (stereo not given), the INHIBITION is reported as 3.46%. `CC(C)(C)CNC(=O)c1ccc(C(=O)O)cn1` showed an INHIBITION of 11.3%. `Clc1cccc(OCCCN2CCOC(Cn3cncn3)C2)c1` (stereo not given) was tested, and the INHIBITION was 14.1%. `O=S(=O)(NC[C@]12COC[C@H]1CN(c1ncc(F)cn1)C2)C1CC1` was tested, and the INHIBITION was -15.6%. For `Cc1nc(C)c(CC(=O)Nc2nnc(C(C)C)s2)c(=O)[nH]1`, the INHIBITION was 25.75%. With `Cc1nn(C)c(C)c1-c1ccc(=O)n(C(C)C(=O)NC(C)(C)C)n1` (stereo not given) the INHIBITION was 4.02%. `N#Cc1ccc2c(c1)CN(C(=O)c1nc[nH]n1)C2c1cnco1` (stereo not given) showed an INHIBITION of 64.5%. `CCc1ccc(S(=O)(=O)NCCOc2ccc3nnc(C)n3n2)s1` gave an INHIBITION of 31%. For `CN1CCN(CC2(O)CCN(C(=O)CCc3ccccc3F)C2)CC1` (stereo not given), the INHIBITION was 16.705%. For `Cc1nc(N2CCOCC2)nc2c1CCN(Cc1ccsc1)CC2`, the INHIBITION was 60.5%. In the case of `CN(C)C(=O)Cc1ccc(NC(=O)NC2CCCC2)cc1`, the INHIBITION is reported as -36.6%. `Cc1cc(C)nc(N2CCCC(C)(c3[nH]ncc3C(=O)N(C)C)C2)n1` (stereo not given) showed an INHIBITION of 53.1%. `CNC(=O)CN(C)C(=O)c1ccc(-c2nc(C)cs2)cc1` was tested, and the INHIBITION was 40.7%. `O=C(c1ccnc(-n2cnnc2)c1)N1CCCC2(CCOC2)C1` (stereo not given) was tested, and the INHIBITION was 39.4%. `CSCC(C)(O)CNc1cccc(F)c1C#N` (stereo not given) was tested, and the INHIBITION was 56.5%. In the case of `CN1CCCC1c1cncc(C(=O)NCc2ccccc2)n1` (stereo not given), the INHIBITION is reported as 40.6%. For `CCOc1cccc(CSC(C)c2nc(C)no2)n1` (stereo not given), the INHIBITION was -10.8%. Work on `C=C(C)COc1ccccc1CNCCc1c[nH]cn1` yielded an INHIBITION of 21.7%. Work on `NC1CCC(n2cc(C(=O)N[C@H]3CCCc4ccccc43)nn2)CC1` (stereo not given in full) yielded an INHIBITION of 16.6%. `Cc1cnn(CC2CN(Cc3cccnc3)CCO2)c1` (stereo not given) showed an INHIBITION of -7.81%. Work on `CC(C)(O)CN1CCN(C(=O)c2cccc(CC#N)c2)CC1` yielded an INHIBITION of -9.76%. In the case of `c1cnc2ccc(C[C@@H]3CC[C@H](CN4CCCOCC4)O3)cc2c1`, the INHIBITION is reported as 23.5%. `COc1ccc2nnc(CCC(=O)Nc3nc(C)c(C)s3)n2n1` showed an INHIBITION of 24.2%. `Cc1cc2c(=O)n3c(nc2s1)CCN(C(=O)c1ccnn1C(C)C)CC3` was tested, and the INHIBITION was 11.1%. `CCc1ncnc2c1CCN(C(=O)c1ccncc1F)CC2` gave an INHIBITION of -49.3%. `O=C1CCCN1c1cccc(CNCc2nc(C3CC3)no2)c1` was tested, and the INHIBITION was 29.6%. Molecule `O=C(c1ccoc1)N1CC[C@@H]2O[C@@H](COCc3ccncc3)CC[C@@H]21` has an INHIBITION of 52%. In the case of `CSCCC(=O)N1CCCC1c1ccsc1` (stereo not given), the INHIBITION is reported as 1.81%. With `O=C(NCc1ccccn1)[C@@H]1CC[C@@H]2[C@@H](CCN2c2ncc(F)cn2)O1` the INHIBITION was 40.4%. For `O=C(NCC(=O)N1CCCc2ccccc21)c1c(O)cc(F)cc1F`, the INHIBITION was 80.6%. Molecule `O=C(NCCCn1cncn1)N1CCCCCC1` has an INHIBITION of 20.45%. For `COCCOc1ccc(NC(=O)N2CCOC(C(N)=O)C2)cc1F` (stereo not given), the INHIBITION was 15.9%. Molecule `CNS(=O)(=O)c1cccc(C(C)NCc2nccn2C(C)C)c1` (stereo not given) has an INHIBITION of 23.5%. Work on `Cc1ccc(NC2(C(=O)NCc3c(C)n[nH]c3C)CCCC2)cc1` yielded an INHIBITION of 11.6%. In the case of `Cc1ccc(CN2CC[C@@H]3[C@@H](CO[C@H]3CN(C)C)C2)o1`, the INHIBITION is reported as 61.1%. With `COc1cccc(C(=O)N2CCN(CC(O)c3ccccc3)CC2)c1` (stereo not given) the INHIBITION was 32.2%. `Cn1c(N)c2c(=O)n(C)c(-c3ccc(Cl)cc3Cl)cc2c(C#N)c1=O` gave an INHIBITION of 66%. `Clc1cncc(NCc2cccc(OCCN3CCOCC3)c2)n1` showed an INHIBITION of 58.5%. `Cc1nc(CO[C@H]2CN(C(=O)c3cccn3C)[C@@H]3COC[C@H]23)cs1` gave an INHIBITION of 38.5%. In the case of `Cn1nnc2c1CCN(Cc1nccs1)C2COCc1ccccc1` (stereo not given), the INHIBITION is reported as 15.9%. `Cc1ccc(C(C)N(C)C(=O)c2ccc(=O)n(C)c2)s1` (stereo not given) showed an INHIBITION of 37.4%. For `CC(NCc1ccncc1)c1ccc(N2CCN(C)CC2)c(F)c1` (stereo not given), the INHIBITION was 15.8%. `CCCc1n[nH]c(C2CN(C(=O)c3ccc(C)[nH]c3=O)CCO2)n1` (stereo not given) was tested, and the INHIBITION was 40.2%. With `c1cncc(CNC2CCc3ncnn3C2)c1` (stereo not given) the INHIBITION was 33.3%. With `CCN1C(=O)[C@H]2CN(CC(C)C)C[C@H]2C12CCN(S(C)(=O)=O)CC2` the INHIBITION was 20.1%. For `CCN(C(=O)Nc1nncs1)C(C)c1cccc(OC)c1` (stereo not given), the INHIBITION was -5.22%. `CCOc1ccc(CNC(C)c2cccc(S(=O)(=O)NC)c2)cc1` (stereo not given) gave an INHIBITION of 46.6%. `CN1CCCN(C(=O)NCc2cccnc2-n2cccn2)CC1` was tested, and the INHIBITION was 52.3%. For `Cc1cc(C)nc(N2CC[C@H](Oc3ccccc3F)[C@@H](O)CC2)n1`, the INHIBITION was 42.6%. `CCc1ccccc1Nc1noc2c1CN(C(=O)c1ccn(C)n1)CC2` showed an INHIBITION of -3.35%. With `COc1ccc(C)cc1CN(Cc1ncc(C)o1)C1CCN(C)C1` (stereo not given) the INHIBITION was 23.7%. In the case of `Cc1cc(=O)n(CCNC(=O)c2ccccc2Cl)cn1`, the INHIBITION is reported as -62.1%. Work on `CNCc1cn(C2CCN(CCC(C)c3ccccc3)CC2)nn1` (stereo not given) yielded an INHIBITION of 3.06%. `CC(NC(=O)CN1CCN(c2cccc(Cl)c2)CC1)c1ccco1` (stereo not given) gave an INHIBITION of 22.6%. `Cc1ccc(C(=O)NC2CCN(Cc3nc(C(C)C)no3)CC2)s1` showed an INHIBITION of 13.8%. Work on `CN(C)S(=O)(=O)c1ccc2c(c1)N(Cc1nccn1C)CCC2` yielded an INHIBITION of 41.4%. Work on `c1cc(CNCc2ccc(Cn3cncn3)cc2)c2c(c1)OCCO2` yielded an INHIBITION of 16%. With `O=C(NC1CCC1)C1=NOC2(CCN(Cc3ccco3)C2)C1` (stereo not given) the INHIBITION was 64.9%. `Cc1ccc(CCCC(=O)N2CCC(=O)Nc3cccnc32)s1` was tested, and the INHIBITION was 47.1%. Molecule `CC1CCN(C(=O)CSc2nc3c(cnn3CCO)c(=O)[nH]2)CC1` has an INHIBITION of 38.6%. Molecule `CC(C)N(C)C(=O)C1=NOC2(CCN(C(=O)c3ccc(Cl)cc3)C2)C1` (stereo not given) has an INHIBITION of -6.53%. `Cn1c2c(c(=O)n1C)CN(S(=O)(=O)c1cccs1)CCC2` was tested, and the INHIBITION was 18.7%. `CSCC(C)(O)CNS(=O)(=O)Cc1ccc(F)cc1` (stereo not given) gave an INHIBITION of 33.7%. For `Cc1cnc(N2CCc3c(CNc4ccnc(C)n4)cncc3C2)nc1`, the INHIBITION was 94.6%. `CN(CCNC(=O)c1cccnc1)S(C)(=O)=O` was tested, and the INHIBITION was 30.9%. In the case of `CCOc1cc(C)nc(N2CCN(C(=O)c3cn[nH]c3CC)CC2)n1`, the INHIBITION is reported as 44.1%. Work on `COc1cc(C(C)=O)ccc1OC12CCCN(CC1)C2` (stereo not given) yielded an INHIBITION of 47.7%. `Cc1nc(CCCNC(=O)[C@H]2CNC[C@@H](C(=O)N3CCCC3)C2)sc1C` gave an INHIBITION of 6.72%. In the case of `CNCc1n[nH]c(=O)n1-c1ccccc1Oc1ccccc1`, the INHIBITION is reported as -107%.
